Shown are actives, neighbours in structure and some others; about 0.82% of the full set was active somewhere.
eLon inh = inhibits E. coli Lon protease; P0A9M0; purified E. coli Lon protease, fluorescence polarization; inhibition, % at 7.94 µM; 0.42% of 360,000 active; AID 602123; in the data active means inhibition above about 13%, passing the limit was not always enough
RTF Ca sens inh = cardiac RTF calcium desensitization; P19429+P45379; IANBD-labeled cardiac RTF, Ca2+ fluorescence; inhibition, % at 7.15 µM; 0.12% of 340,000 active; AID 493244;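 active means inhibition above the mean inhibition of all tested compounds plus 3 SD, cut at about 17% in these data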;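 further: assay run at fixed EC70 calcium of 1.6 mM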
RTF Ca sens act = cardiac RTF calcium sensitization; IANBD-labeled TnC RTF fluorescence at EC20 calcium; 0% EC20 calcium, 100% full calcium; P19429+P45379; activation, % at 7.2 µM; 0.24% of 340,000 active;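 active means activation above the mean over all tested compounds plus 3 SD, cut at about 30% in these data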;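 further: rise in fluorescence read as greater calcium sensitivity of cardiac thin filaments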
Keap1-Nrf2 PPI = Keap1-Nrf2 (human) interaction inhibition; 0.15% of 340,000 active; inhibition, % at 9.4 µM; Keap1 Kelch-Nrf2 peptide fluorescence polarization, 1536-well; Q14145; in the data active means inhibition above about 12%;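 further: human Keap1 Kelch domain with fluorescein labeled Nrf2 9mer peptide probe; higher means more block of Keap1 binding to Nrf2 peptide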
Target sequence (Q14145 whole entry, looked up, the tested form may be a part): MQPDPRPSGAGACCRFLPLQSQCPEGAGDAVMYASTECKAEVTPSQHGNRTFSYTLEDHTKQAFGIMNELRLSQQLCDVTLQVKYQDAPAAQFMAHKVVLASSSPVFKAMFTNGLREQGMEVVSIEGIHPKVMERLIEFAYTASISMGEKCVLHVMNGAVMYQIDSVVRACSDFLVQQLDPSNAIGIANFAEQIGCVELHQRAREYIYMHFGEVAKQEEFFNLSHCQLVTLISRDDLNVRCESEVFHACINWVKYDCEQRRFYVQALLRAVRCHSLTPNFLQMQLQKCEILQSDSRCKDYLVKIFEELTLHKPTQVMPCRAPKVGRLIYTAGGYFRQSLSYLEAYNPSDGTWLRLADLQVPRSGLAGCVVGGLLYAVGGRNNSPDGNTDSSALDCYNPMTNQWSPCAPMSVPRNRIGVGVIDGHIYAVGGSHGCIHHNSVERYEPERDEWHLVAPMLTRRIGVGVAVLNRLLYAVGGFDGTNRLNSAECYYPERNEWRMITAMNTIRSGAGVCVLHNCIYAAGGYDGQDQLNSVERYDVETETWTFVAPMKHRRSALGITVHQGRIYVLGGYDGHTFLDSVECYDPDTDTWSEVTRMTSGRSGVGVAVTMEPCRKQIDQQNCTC
LANA DNA inh = inhibitors of KSHV LANA C-terminal domain DNA binding | MBP-C-LANA/FAM-LBS DNA binding, fluorescence polarization | inhibition, % at 9 µM | 0.078% of 340,000 active;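 active means highest replicate inhibition at or above 60% at 9 µM, even if other replicates fall short; inactive means all replicates below 60% inhibition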
Numbers stand for hits; . = inactive; / = not tested or not shown.

SMILES | eLon inh | RTF Ca sens inh | RTF Ca sens act | Keap1-Nrf2 PPI | LANA DNA inh
CC1(C)OC(c2ccccc2)=C/C(=C/C=C2C(=O)NC(=O)NC2=O)O1 | . | . | 110 | . | .
CN1/C(=C\C=Nc2ccccc2)C(C)(C)c2ccccc21 | . | . | . | . | .
O=Cc1c(C(=O)O)n(Cc2ccccc2F)c2ccccc12 | . | . | . | . | .
CN1C(=O)/C(=C/c2ccc(N3CCCCCC3)o2)C(=O)NC1=S | . | . | 86 | . | .
COc1ccc(C(=O)C2CCCN(CCc3ccccc3)C2)cc1OC (stereo not drawn) | . | / | / | / | /
Cc1nc2c(=O)n(C)c(=O)nc-2n(C)n1 | . | . | . | . | .
O=C1NC(=O)N(c2ccc3c(c2)OCO3)C(=O)/C1=C/c1cccs1 | . | . | . | . | .
C#C[C@]1(O)CC[C@H]2[C@@H]3CCC4=Cc5nc6nc7ccccc7n6cc5C[C@]4(C)[C@H]3CC[C@@]21C | . | . | 38 | . | .
CCOC(=O)[C@]12Cc3cc(Cl)ccc3[C@H]1N(C1CCCCC1)C(=O)c1cc(OC)ccc12 | . | / | / | / | /
CN1CCN(c2ccc(/C=C3\C(=O)NC(=S)N(c4cccc(Br)c4)C3=O)o2)CC1 | . | . | 97 | . | .
CC[C@H](C)/C=C(C)/C=C/C1=CC2=C(Cl)C(=O)[C@@](C)(OC(C)=O)C(=O)C2=CO1 | / | 42 | . | . | .
O=C1NC(=S)N(c2ccc(F)cc2)C(=O)/C1=C\c1ccoc1 | . | 27 | . | . | 88
CCN1C(=O)C(=Cc2ccc(N3CCOCC3)o2)C(=O)N(CC)C1=S | . | . | 33 | . | .
Fc1cccc(-c2ccc3c(c2)CN(c2cccc(Cl)c2)Cc2cnnn2-3)c1 | . | / | / | / | /
CN1C(=O)/C(=C/C=C/c2ccco2)C(=O)NC1=S | . | . | . | . | 60
CN1C(=O)/C(=C\c2ccc(N3CCCCC3)o2)C(=O)NC1=S | . | . | 55 | . | .
CCN(CC)c1ccc(N=Cc2c(O)n(Cc3ccco3)c(=O)[nH]c2=O)cc1 | . | . | 79 | . | .
CC1CCN(C(CC(=O)c2ccccc2)C(=O)c2ccccc2)CC1 (stereo not drawn) | . | . | . | . | .
COc1ccc(/C=C2\C(=O)NC(=S)N(C)C2=O)cc1C | . | . | . | 47 | .
Cc1ccsc1/C=C1\C(=O)NC(=S)N(C)C1=O | . | . | . | . | .
C=CCn1cc(C=C2C(=O)NC(=O)NC2=O)c2ccccc21 | . | . | . | . | .
C=CCN1C(=O)/C(=C\c2ccc(N3CCOCC3)o2)C(=O)NC1=S | . | . | 49 | . | .
O=C1NC(=O)C(=Cc2cn(CCOc3ccc4c(c3)OCO4)c3ccccc23)C(=O)N1 | . | . | 159 | . | .
O=c1[nH]c2ccccc2n1C1CCN(C(c2ccccc2OC(F)(F)F)c2nnnn2Cc2ccccc2)CC1 (stereo not drawn) | . | / | / | / | /
CC(CC(C)(C)N1CC1)=NNC(=O)Nc1cccc2ccccc12 | . | . | . | . | .
SMILES | eLon inh | RTF Ca sens inh | RTF Ca sens act | Keap1-Nrf2 PPI | LANA DNA inh
Cc1ccc(C)c(Cn2c(C(=O)O)c(C=O)c3ccccc32)c1 | . | . | 86 | . | .
Cc1ccc(/C=C2\C(=O)NC(=S)N(c3cccc(F)c3)C2=O)o1 | . | . | . | . | .
Cc1nc2cc(OC(=O)N(C)Cc3cccc(-c4ccncc4)c3)ccc2s1 | . | / | / | / | /
O=C1NC(=O)N(c2ccc3c(c2)OCO3)C(=O)/C1=C/c1ccc(N2CCCC2)o1 | . | . | 58 | . | .
C=CCN1C(=O)/C(=C/c2cc(C)n(-c3cccnc3)c2C)C(=O)NC1=S | . | . | . | . | .
CCOc1ccc(N2C(=O)NC(=O)/C(=C\c3ccc(N4CCCCC4)o3)C2=O)cc1 | . | . | 112 | . | .
CC(C)C[C@H]1C(=O)N2CCC[C@H]2[C@]2(O)O[C@](NC(=O)[C@@H]3C=C4c5cccc6[nH]cc(c56)C[C@H]4N(C)C3)(C(C)C)C(=O)N12 | . | . | 67 | 34 | 67
CCn1nc(-c2ccccc2)nc2c(=O)n(C)c(=O)nc1-2 | 83 | . | . | . | .
COc1ccc(CN2Cc3cc(N4CCCCC4)ccc3-n3nncc3C2)cc1 | . | / | / | / | /
CCOC(=O)c1cccc(C2=C(CNC(=O)c3nccs3)[C@H]3CC[C@@H](C2)N3Cc2ccccc2)c1 | . | / | / | / | /
O=C(OCc1ccccc1)N1CCC2CC1c1cc(N3Cc4ccccc4-n4nncc4C3)ccc12 (stereo not drawn) | . | / | / | / | /
